# Source: PubChem (The Scripps Research Institute Molecular Screening Center)
# GPR151 activ = activators of human GPR151; 650,000 compounds, 1% hits; activation, % at 11.2 µM; PathHunter beta-arrestin GPR151 cells, luminescence; AID 1508602; in the data active = activation above about 4.9%;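 also: 0% = median of compound wells and 100% = cells with positive control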
# MITF inh = human MITF inhibition, primary screen; 650,000 compounds, 0.91% hits; O75030; AlphaScreen MITF homodimerization, bead proximity signal; inhibition, % at 2.6 µM; in the data active = inhibition above about 50%;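 also: 0% = vehicle wells with protein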
# Target sequence (O75030 whole entry, looked up): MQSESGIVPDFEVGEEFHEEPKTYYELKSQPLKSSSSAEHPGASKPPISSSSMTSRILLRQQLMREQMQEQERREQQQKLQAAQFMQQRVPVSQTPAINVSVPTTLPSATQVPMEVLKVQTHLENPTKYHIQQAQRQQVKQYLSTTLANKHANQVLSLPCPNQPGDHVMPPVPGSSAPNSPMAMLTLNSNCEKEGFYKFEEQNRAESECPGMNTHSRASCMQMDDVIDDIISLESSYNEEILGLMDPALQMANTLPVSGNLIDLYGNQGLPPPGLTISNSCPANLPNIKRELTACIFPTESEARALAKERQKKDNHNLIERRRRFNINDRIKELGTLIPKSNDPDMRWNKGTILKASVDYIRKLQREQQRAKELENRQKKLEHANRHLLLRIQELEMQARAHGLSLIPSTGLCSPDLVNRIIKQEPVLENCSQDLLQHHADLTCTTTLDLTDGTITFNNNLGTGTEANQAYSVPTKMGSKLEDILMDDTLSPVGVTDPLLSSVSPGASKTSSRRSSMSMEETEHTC
# FBW7 activator = human FBW7 E3 ligase activation, primary screen. Q969H0. AlphaScreen FBW7–phospho-cyclin E peptide binding, activator screen. normalized activity (activation), % at 26.1 µM. 650,000 compounds, 0.13% hits; in the data active = normalized activity above about 1.9%;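 also: purified mutant Fbw7 with reduced substrate affinity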
# TEAD-YAP inh = TEAD-YAP interaction inhibition. HEK-TIYL cells, TEAD-Gal4/YAP UAS-luciferase luminescence. inhibition, % at 9.12 µM. 640,000 compounds, 1.4% hits; in the data active = inhibition above about 32%;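 also: 0% = median of test compound wells and 100% = reference inhibitor wells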
# * marks the source's active call; other numbers are inactive results; . = no result given. Sampled rows, rich in hits. Any-hit rate of the full collection: about 3.5%.
SMILES,GPR151 activ,MITF inh,FBW7 activator,TEAD-YAP inh
CN(C)c1ccc(NC(=S)c2ccccn2)cc1,-9,33,-1,93*
COc1ccc(N=c2oc3ccccc3cc2-c2nc3ccccc3[nH]2)cc1,-10,10,0,38*
CCCOC(=O)C1=C(C)NC2=C(C(=O)CC(c3ccc(OC)c(OC)c3)C2)C1c1ccccc1F (stereo not drawn),3,-11,0,41*
CC(NC(=O)Nc1ccc(Cl)c(Cl)c1)C1CCCO1 (stereo not drawn),-2,17,1.9*,-49
COCCNS(=O)(=O)c1cc(OCC(N)=O)c(C)cc1Cl,-1,3,0,2
COc1ccccc1N(C=O)/C=C1\Sc2ccccc2C1=O,-2,0,0,55*
N#CC1CCCc2c1[nH]c1ccc(Cl)cc21 (stereo not drawn),2,-1,0,39*
O=C(COc1ccccc1)Nc1ccc(N2CCC(NCc3ccccc3)CC2)cc1,1,10,0,34*
CCCCCCCC(=O)Nc1ccc(C(=O)Nc2ccc(O)c(C(=O)O)c2)cc1,0,50,4.1*,-7
C=CCOC(=O)C1=C(C)NC(C)=C(C(=O)OCC=C)C1c1ccc(Cl)c(Cl)c1,0,19,0,-4
COc1ccc(C=Nc2ccccc2C(N)=O)c2ccccc12,0,24,0,60*
O=C(Nc1ccc(Br)cc1)c1ccc(F)c(S(=O)(=O)NCc2ccco2)c1,0,-4,0,43*
c1cnc2ccc(Nc3nccc(Nc4ccc(N5CCOCC5)cc4)n3)cc2c1,5,24,0,82*
Cc1cnc(NC(=O)COc2ccc(Cl)cc2)s1,-1,1,0,-38
CCOc1ccc(CN2CCN(Cc3cnc(-c4ccccc4)s3)CC2CCO)cc1 (stereo not drawn),-1,16,0,12
C=Cc1ccc([C@H]2NC(C(=O)O)CC[C@@H]2C)cc1 (stereo partly drawn),4,3,0,.
O=C(/C=C/Nc1ccc(Cl)cc1)c1ccccc1,-2,9,0,35*
Cc1nnc(NC(=O)Cn2c3c(c4ccccc42)CCC3)s1,3,18,0,-6
COc1ccc(CNc2ncc(-c3ccccc3N(C)C)n3ccnc23)cc1,0,10,-1,-8
Cc1ncn(-c2ccc(Nc3nccc(-c4ccc(S(C)(=O)=O)c(N5CCCC(O)C5)c4)n3)cc2)n1 (stereo not drawn),0,6,0,2
CCCNS(=O)(=O)c1ccc2[nH]c3c(c2c1)CCCC3,2,4,0,5
CC(C)[C@@H](CO)Nc1ccc2ncc(-c3cccc(N)c3)n2n1,0,-11,-1,17
Cc1c(C=O)c2ccccc2n1CC(=O)NC(C)C,0,1,0,2
O=C1CCCN1CCCNc1nc(Nc2ccc3ncccc3c2)nc2c1ncn2-c1ccccc1,-2,-9,0,72*
COc1cc(C(=O)N/N=C/c2ccc(OC)c(OC)c2C(=O)O)cc(OC)c1OC,1,-5,0,67*
SMILES,GPR151 activ,MITF inh,FBW7 activator,TEAD-YAP inh
Cc1nccn1CCNC(=O)c1cccn(C)c1=O,1,7,0,0
Cc1ccc(Nc2c(Cl)c(Cl)nc(Cl)c2C(F)(F)F)cc1,0,13,0,67*
CC(=O)Nc1ncc(Cc2cc(Cl)ccc2Cl)s1,2,3,0,19
O=C(c1ccc(Sc2ccc(Br)cc2)c([N+](=O)[O-])c1)N1CCN(c2ccc(F)cc2)CC1,-1,1,0,5
Cc1cc(/C=C2/C(=N)N3C(=NC2=O)SN=C3S(C)(=O)=O)c(C)n1-c1ccccc1F,-1,15,1,3
COc1cc(C(Nc2cc(C)ccn2)c2ccc3ccc(C)nc3c2O)cc(OC)c1OC (stereo not drawn),1,21,0,68*
Cc1ccccc1C(=O)Nc1ccc(OC(=O)c2ccccc2C)cc1,3,-4,0,64*
CCN1C(=O)C2C(c3ccccc3OC)NC(CC)(C(=O)OC)C2C1=O (stereo not drawn),0,5,0,-9
CN(Cc1ccccc1)C(=O)C(Cc1ccccc1)NS(=O)(=O)c1cccs1 (stereo not drawn),1,4,0,36*
COc1ccc(CCNc2c(C)c(C)nc3ncnn23)cc1,1,-2,0,60*
Cc1ccc(C)n1-c1cc(C(=O)O)ccc1Cl,-1,76*,-1,6
CCN(CC)C(=O)Cn1cnc2sc(C(=O)N3CCN(c4ccccc4F)CC3)c(C)c2c1=O,0,2,0,-8
Cc1ccc(C)c(Nc2nc(N/N=C/c3ccccc3)nc(N3CCOCC3)n2)c1,1,8,0,-18
COc1nc(NCCOc2ccccc2)nc(-c2ccc(C(=O)NC3CC3)cc2)n1,0,12,0,-5
C=CCn1c(C)cc(C2=NNC(=NC3CC3)SC2)c1C,-1,18,0,95*
Clc1cccc(CN2CCc3nnc(C4CCCO4)n3CC2)c1 (stereo not drawn),1,12,0,6
